These compounds were tested on HGGX39 (paediatric high-grade glioma line) (assay: growth inhibition (% activity, log2 RLU normalised to DMSO / staurosporine); higher = more growth inhibition). Conditions: 33 µM.
How it was run: (§1)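 Cells (pHGG lines and H9-derived neural stem cells) were plated on Geltrex-coated 384-well plates and exposed to approved drugs at a single final concentration of about 33 μM, in triplicate, for 7 days at 37 °C, 5% CO2. Log2-transformed CellTiter-Glo luminescence was normalised per plate to % activity between solvent and positive control wells, and the growth-inhibition value is the median over replicates.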
Cc1ccc(-c2cc(C(F)(F)F)nn2-c2ccc(S(N)(=O)=O)cc2)cc1 was tested, and the growth inhibition was -0.617%. CC(C)(C)C(=O)OCOP(=O)(COCCn1cnc2c(N)ncnc21)OCOC(=O)C(C)(C)C was tested, and the growth inhibition was 11.8%. With NCCNCCNCCNCCN the growth inhibition was 2.02%. For CC(=O)[C@H]1CC[C@H]2[C@@H]3CC=C4C[C@@H](O)CC[C@]4(C)[C@H]3CC[C@]12C, the growth inhibition was -1.75%. CC[C@H](C)C(=O)O[C@H]1C[C@@H](C)C=C2C=C[C@H](C)[C@H](CC[C@@H]3C[C@@H](O)CC(=O)O3)[C@H]21 showed a growth inhibition of 16.2%. With CC(C)/N=c1\cc2n(-c3ccc(Cl)cc3)c3ccccc3nc-2cc1Nc1ccc(Cl)cc1 the growth inhibition was 10%. COc1ccc(O)cc1 gave a growth inhibition of -0.798%. C[C@@H](NCCCc1cccc(C(F)(F)F)c1)c1cccc2ccccc12 was tested, and the growth inhibition was 5.43%. NCCS(=O)(=O)O gave a growth inhibition of 0.579%. For CC(=O)SCC(Cc1ccccc1)C(=O)NCC(=O)OCc1ccccc1 (stereo not drawn), the growth inhibition was 1.49%. Work on O=C(O)C1=CO[C@@H](O[C@@H]2O[C@H](CO)[C@@H](O)[C@H](O)[C@H]2O)[C@@H]2C(CO)=CC[C@H]12 yielded a growth inhibition of -2.13%. Work on O=C1[C@H](CC[C@H](O)c2ccc(F)cc2)[C@@H](c2ccc(O)cc2)N1c1ccc(F)cc1 yielded a growth inhibition of -0.454%. CCCCC(=O)N(Cc1ccc(-c2ccccc2-c2nnn[nH]2)cc1)[C@H](C(=O)O)C(C)C gave a growth inhibition of -2.05%. For O=c1[nH]cc(F)c(=O)[nH]1, the growth inhibition was 5.4%. In the case of CN(C)C/C=C/C(=O)Nc1cc2c(Nc3ccc(F)c(Cl)c3)ncnc2cc1O[C@H]1CCOC1, the growth inhibition is reported as 11.5%. COc1cc(C(=O)NS(=O)(=O)c2ccccc2C)ccc1Cc1cn(C)c2ccc(NC(=O)OC3CCCC3)cc12 gave a growth inhibition of 1.49%. In the case of c1ccc(CN(CC2=NCCN2)c2ccccc2)cc1, the growth inhibition is reported as 1.53%. CC(C)CN(C[C@@H](O)[C@H](Cc1ccccc1)NC(=O)O[C@H]1CCOC1)S(=O)(=O)c1ccc(N)cc1 showed a growth inhibition of -0.345%. Compound COc1cccc2c1C(=O)c1c(O)c3c(c(O)c1C2=O)C[C@@](O)(C(C)=O)C[C@@H]3O[C@H]1C[C@H](N)[C@H](O)[C@H](C)O1 has a growth inhibition of 53%. For CCOc1ccc2ccccc2c1C(=O)N[C@@H]1C(=O)N2[C@@H]1SC(C)(C)[C@@H]2C(=O)O, the growth inhibition was -0.856%. CCOc1nc2cccc(C(=O)OCc3oc(=O)oc3C)c2n1Cc1ccc(-c2ccccc2-c2noc(=O)[nH]2)cc1 showed a growth inhibition of 0.998%. Work on COc1ccc2c(c1)c(CC(=O)OCC(=O)O)c(C)n2C(=O)c1ccc(Cl)cc1 yielded a growth inhibition of 6.62%. Work on N[C@@H]1CONC1=O yielded a growth inhibition of 0.732%. O=C(O)c1ccc(-n2nc(-c3ccccc3O)nc2-c2ccccc2O)cc1 showed a growth inhibition of -2%. CCCCCCNC(=O)n1cc(F)c(=O)[nH]c1=O showed a growth inhibition of 6.44%. Compound C=C1/C(=C\C=C2/CCC[C@]3(C)[C@@H]([C@H](C)CCCC(C)C)CC[C@@H]23)C[C@@H](O)C[C@@H]1O has a growth inhibition of 3.21%. For COc1cc2nccc(Oc3ccc(NC(=O)C4(C(=O)Nc5ccc(F)cc5)CC4)cc3)c2cc1OC, the growth inhibition was 4.78%. Work on Nc1cccc2c1C(=O)N(C1CCC(=O)NC1=O)C2=O (stereo not drawn) yielded a growth inhibition of -1.86%. For CCOC(=O)C1=C[C@@H](OC(CC)CC)[C@H](NC(C)=O)[C@@H](N)C1, the growth inhibition was -0.188%. Nc1nc2c(ncn2COC(CO)CO)c(=O)[nH]1 was tested, and the growth inhibition was 1.32%. O=C(c1ccc(OCCN2CCCCC2)cc1)c1c(-c2ccc(O)cc2)sc2cc(O)ccc12 was tested, and the growth inhibition was 6.41%. Work on CC[C@@H]1C(=O)OC[C@@H]1Cc1cncn1C yielded a growth inhibition of 0.217%. For C=C[C@H]1CN2CC[C@H]1C[C@H]2[C@H](O)c1ccnc2ccc(OC)cc12, the growth inhibition was 3.17%. CCN1CCN(c2cc(-c3ccc(F)cc3)c3c(n2)CCCCCC3)CC1 was tested, and the growth inhibition was 10.1%. With Cc1cc2c(cc1S(N)(=O)=O)S(=O)(=O)CCC2 the growth inhibition was 0.974%. Work on C[C@@H]1CN(c2c(F)c(N)c3c(=O)c(C(=O)O)cn(C4CC4)c3c2F)C[C@H](C)N1 yielded a growth inhibition of 1.49%. In the case of Cn1c(CNc2ccc(C(=N)N)cc2)nc2cc(C(=O)N(CCC(=O)O)c3ccccn3)ccc21, the growth inhibition is reported as 2.01%. For CCN(CC)CCOc1ccc(C(=C(Cl)c2ccccc2)c2ccccc2)cc1, the growth inhibition was 36.3%. Compound C[C@@H]1O[C@@H]1P(=O)(O)O has a growth inhibition of 2.18%.

What follows are compounds tested on HGGX6 (H3.3 G34R paediatric high-grade glioma line) in the same assay as above. Conditions: 33 µM.
How it was run: as §1
Cc1ccc(-c2cc(C(F)(F)F)nn2-c2ccc(S(N)(=O)=O)cc2)cc1 gave a growth inhibition of -1.39%. CC(C)(C)C(=O)OCOP(=O)(COCCn1cnc2c(N)ncnc21)OCOC(=O)C(C)(C)C showed a growth inhibition of 7.96%. NCCNCCNCCNCCN gave a growth inhibition of 3.41%. In the case of CC(=O)[C@H]1CC[C@H]2[C@@H]3CC=C4C[C@@H](O)CC[C@]4(C)[C@H]3CC[C@]12C, the growth inhibition is reported as -0.479%. For CC[C@H](C)C(=O)O[C@H]1C[C@@H](C)C=C2C=C[C@H](C)[C@H](CC[C@@H]3C[C@@H](O)CC(=O)O3)[C@H]21, the growth inhibition was 10.8%. CC(C)/N=c1\cc2n(-c3ccc(Cl)cc3)c3ccccc3nc-2cc1Nc1ccc(Cl)cc1 was tested, and the growth inhibition was 7.37%. Compound COc1ccc(O)cc1 has a growth inhibition of 0.118%. C[C@@H](NCCCc1cccc(C(F)(F)F)c1)c1cccc2ccccc12 was tested, and the growth inhibition was 18.9%. Work on NCCS(=O)(=O)O yielded a growth inhibition of 1.43%. CC(=O)SCC(Cc1ccccc1)C(=O)NCC(=O)OCc1ccccc1 (stereo not drawn) showed a growth inhibition of 1.32%. O=C(O)C1=CO[C@@H](O[C@@H]2O[C@H](CO)[C@@H](O)[C@H](O)[C@H]2O)[C@@H]2C(CO)=CC[C@H]12 was tested, and the growth inhibition was -4.13%. In the case of O=C1[C@H](CC[C@H](O)c2ccc(F)cc2)[C@@H](c2ccc(O)cc2)N1c1ccc(F)cc1, the growth inhibition is reported as -1.33%. Work on CCCCC(=O)N(Cc1ccc(-c2ccccc2-c2nnn[nH]2)cc1)[C@H](C(=O)O)C(C)C yielded a growth inhibition of -0.244%. With O=c1[nH]cc(F)c(=O)[nH]1 the growth inhibition was 7.93%. In the case of CN(C)C/C=C/C(=O)Nc1cc2c(Nc3ccc(F)c(Cl)c3)ncnc2cc1O[C@H]1CCOC1, the growth inhibition is reported as 47.5%. COc1cc(C(=O)NS(=O)(=O)c2ccccc2C)ccc1Cc1cn(C)c2ccc(NC(=O)OC3CCCC3)cc12 was tested, and the growth inhibition was -2.28%. c1ccc(CN(CC2=NCCN2)c2ccccc2)cc1 was tested, and the growth inhibition was 0.0328%. Work on CC(C)CN(C[C@@H](O)[C@H](Cc1ccccc1)NC(=O)O[C@H]1CCOC1)S(=O)(=O)c1ccc(N)cc1 yielded a growth inhibition of -0.047%. COc1cccc2c1C(=O)c1c(O)c3c(c(O)c1C2=O)C[C@@](O)(C(C)=O)C[C@@H]3O[C@H]1C[C@H](N)[C@H](O)[C@H](C)O1 was tested, and the growth inhibition was 56.3%. Compound CCOc1ccc2ccccc2c1C(=O)N[C@@H]1C(=O)N2[C@@H]1SC(C)(C)[C@@H]2C(=O)O has a growth inhibition of -5.66%. Compound CCOc1nc2cccc(C(=O)OCc3oc(=O)oc3C)c2n1Cc1ccc(-c2ccccc2-c2noc(=O)[nH]2)cc1 has a growth inhibition of -2.04%. With COc1ccc2c(c1)c(CC(=O)OCC(=O)O)c(C)n2C(=O)c1ccc(Cl)cc1 the growth inhibition was 4.04%. N[C@@H]1CONC1=O showed a growth inhibition of 0.485%. O=C(O)c1ccc(-n2nc(-c3ccccc3O)nc2-c2ccccc2O)cc1 was tested, and the growth inhibition was -3.44%. For CCCCCCNC(=O)n1cc(F)c(=O)[nH]c1=O, the growth inhibition was 9.38%. C=C1/C(=C\C=C2/CCC[C@]3(C)[C@@H]([C@H](C)CCCC(C)C)CC[C@@H]23)C[C@@H](O)C[C@@H]1O gave a growth inhibition of 3.92%. Work on COc1cc2nccc(Oc3ccc(NC(=O)C4(C(=O)Nc5ccc(F)cc5)CC4)cc3)c2cc1OC yielded a growth inhibition of 17.7%. In the case of Nc1cccc2c1C(=O)N(C1CCC(=O)NC1=O)C2=O (stereo not drawn), the growth inhibition is reported as -0.402%. CCOC(=O)C1=C[C@@H](OC(CC)CC)[C@H](NC(C)=O)[C@@H](N)C1 gave a growth inhibition of 0.263%. Work on Nc1nc2c(ncn2COC(CO)CO)c(=O)[nH]1 yielded a growth inhibition of 1.03%. Compound O=C(c1ccc(OCCN2CCCCC2)cc1)c1c(-c2ccc(O)cc2)sc2cc(O)ccc12 has a growth inhibition of 7.69%. In the case of CC[C@@H]1C(=O)OC[C@@H]1Cc1cncn1C, the growth inhibition is reported as -0.083%. C=C[C@H]1CN2CC[C@H]1C[C@H]2[C@H](O)c1ccnc2ccc(OC)cc12 was tested, and the growth inhibition was 1.13%. In the case of CCN1CCN(c2cc(-c3ccc(F)cc3)c3c(n2)CCCCCC3)CC1, the growth inhibition is reported as 0.894%. Cc1cc2c(cc1S(N)(=O)=O)S(=O)(=O)CCC2 showed a growth inhibition of 0.857%. For C[C@@H]1CN(c2c(F)c(N)c3c(=O)c(C(=O)O)cn(C4CC4)c3c2F)C[C@H](C)N1, the growth inhibition was -2.08%. Compound Cn1c(CNc2ccc(C(=N)N)cc2)nc2cc(C(=O)N(CCC(=O)O)c3ccccn3)ccc21 has a growth inhibition of -1.53%. For CCN(CC)CCOc1ccc(C(=C(Cl)c2ccccc2)c2ccccc2)cc1, the growth inhibition was 28%. In the case of C[C@@H]1O[C@@H]1P(=O)(O)O, the growth inhibition is reported as 1.12%.
